# HCMV inh – human cytomegalovirus inhibition; 4.5% of 410,000 active; HFF cells, HCMV-luciferase reporter, 72 h; active compounds read low; AID 1259415; activity change, negative = inhibition, % at 57.5 µM; in the data active = activity change below about -60%; inconclusive = no clear call, values can overlap the other calls; inactive = above about -39%
#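 Two compound doses tested in HFFs infected with HCMV-luciferase, MOI 1 PFU/cell, 72 h at 37C. Lysate luminescence read with OneGlo; data normalized against buffer-only and 10uM Salinomycin inhibitor controls.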
# Sm TGR block – blocks Schistosoma mansoni thioredoxin glutathione reductase; Q962Y6; purified TGR, DTNB reduction, TNB absorbance 405 nm; Potency, µM (highest dose often 114 µM), without a hit: at the top dose activity change, negative = inhibition, most hits filed as inhibitors; 3% of 360,000 active; note: potency is the fitted concentration of half-maximal effect; nearly all actives have a fitted effect of over 60% in size
#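 TGR 20 nM + NADPH 100 uM (dispensed conc.), cpd preinc 15 min RT; start with NADPH (500 uM addition) then DTNB (15 mM addition). Kinetic TNB absorbance, 405 nm filter. Four-parameter Hill fit across titration.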
# FBPA Giardia inh – blocks Giardia fructose-bisphosphate aldolase activity; A8B2U2; 0.71% of 290,000 active; Potency, µM (highest dose often 59.6 µM), for the others: at the top dose activity, negative = inhibition, hits mostly inhibitors; purified Giardia FBPA; note: potency is the fitted concentration of half-maximal effect; nearly all actives have a fitted effect of over 55% in size
# Target sequence (A8B2U2 whole entry, looked up): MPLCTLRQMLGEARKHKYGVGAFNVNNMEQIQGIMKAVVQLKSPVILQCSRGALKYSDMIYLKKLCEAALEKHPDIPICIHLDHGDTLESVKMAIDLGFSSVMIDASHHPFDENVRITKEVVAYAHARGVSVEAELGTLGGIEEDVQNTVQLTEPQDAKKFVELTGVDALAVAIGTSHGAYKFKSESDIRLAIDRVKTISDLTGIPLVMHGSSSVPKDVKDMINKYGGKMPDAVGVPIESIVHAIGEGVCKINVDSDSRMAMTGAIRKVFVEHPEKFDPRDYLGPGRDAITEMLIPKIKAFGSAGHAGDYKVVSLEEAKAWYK
#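 40 nM FBPA preincubated 10 min at RT with compound (up to 57.5 uM final), then substrate plus GAPDH/TPI/NAD/arsenate coupling and diaphorase/resazurin added. Fluorescence read after 20 min at RT, 525/598 nm.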
# Pf growth 96h – P. falciparum growth inhibition at 96 hours; P. falciparum luciferase reporter growth, 96 h; Potency, µM (series often up to 28.7 µM), inactives show at the top dose activity change, negative = inhibition, usual class: inhibitors; 6.9% of 320,000 active; AID 504834; note: potency is the fitted concentration of half-maximal effect
#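 P. falciparum expressing integrated firefly luciferase grown in erythrocytes (2% hematocrit, 0.05% parasitemia final) with compounds for 96 hours at 37 C, 5% CO2. Growth inhibition read as loss of luminescence after adding luciferase detection reagent.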
# Pf growth 48h – P. falciparum growth inhibition at 48 hours (one generation); Potency, µM (series often up to 28.7 µM), for the others: top-dose activity change, negative = inhibition, hits mostly inhibitors; P. falciparum luciferase growth in erythrocytes, 48 h; 5.9% of 310,000 active; note: potency is the fitted concentration of half-maximal effect
#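 Luciferase-expressing P. falciparum in infected erythrocytes (2% hematocrit, 0.1% parasitemia final) in RPMI 1640/0.5% Albumax were exposed to compound for 48 hours at 37 C, 5% CO2; growth read as luminescence.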
# An asterisk follows results filed as active; ? = inconclusive; · = no result shown; [ ] = dose if it differs, or a comment. Compounds with a hit are over-represented: about 14% of the library has one in this group of screens. Unless noted, calls come from the whole dose curve; as a rule, active = well fitted curve in the direction sought with a large enough effect; inconclusive = small, poorly fitted or top-dose-only effect, or another doubt; inactive = no such curve, though single readings can be large; an effect the other way counts as inactive or inconclusive. % is set by controls: 0 for no effect and ±100 for the full control effect.
SMILES,HCMV inh,Sm TGR block,FBPA Giardia inh,Pf growth 96h,Pf growth 48h
COc1ccc(NS(=O)(=O)c2cc(NC(=O)c3ccc(C)s3)ccc2N2CCOCC2)cc1,0.0,10.6%,-7.7%,13.1µM*,?
Cn1c(=O)c(-c2ccc(F)cc2)nc2cnc(OCc3ccccc3)nc21,·,·,4.6%,·,·
COc1cc(Cl)c(S(=O)(=O)NCCc2c(C)[nH]c3c(C)cccc23)cc1Cl,13.6,2.8%,·,·,·
CC(=NNC(=S)N1CCCCCC1)c1cccc2cccnc12,-74.9*,·,·,·,·
N=C1S/C(=C\c2ccco2)C(=O)N1c1ccc2c(c1)OCO2,?,·,-8.7%,?,?
CNCCOc1ccccc1OC(C)C,-9.0,?,?,10.4µM*,-3.9%
Cc1[nH]c(-c2ccc(F)cc2)cc1C(=O)N1CCN(c2ccccc2F)CC1,29.5,-14.9%,-5.6%,3.7µM*,-50.9%
COC(=O)c1cc(=O)c(O)c2c(O)c(O)ccc2c1,·,·,5µM*,·,·
CCc1ccc(N(CC(=O)NCc2ccc(F)cc2)C(=O)c2csnn2)cc1,29.1,?,3.1%,?,?
COc1ccc(C(C)=O)cc1CSc1nc2ccccc2c(=O)n1-c1ccccc1,?,-11.4%,-3.0%,?,-28.5%
Cc1coc2c(C)c3oc(=O)c(CCC(=O)NCCCn4ccnc4)c(C)c3cc12,-30.8,7.7%,21.2%,?,10.4µM*
NCCCC[C@H]1CN=C(N)N1CCC12CC3CC(CC(C3)C1)C2,-2.3,7.7%,8.7%,3.7µM*,9.28µM*
CCC(=O)N(C1=C(NC)C(=O)c2ccccc2C1=O)C(C)C,-78.3*,-2.9%,-8.3%,?,?
Cc1nc2c(ccc3nc(NC(=O)C(c4ccccc4)c4ccccc4)sc32)s1,0.8,2.0%,-4.1%,10.4µM*,3.7µM*
CSc1ncc(Cl)c(C(=O)Nc2cccc(Cl)c2)n1,-0.3,6.0%,5.6%,?,-11.0%
Cc1ccc(S(=O)(=O)N2CCCCC2)cc1NC(=O)CNC(C)c1ccc(Cl)c(Cl)c1 (centres undefined),-1.1,-2.8%,·,?,?
O=C(CCS(=O)(=O)c1nc(-c2ccc3c(c2)OCO3)cc(C(F)(F)F)n1)Nc1ccccc1F,2.2,?,·,·,·
CCc1c(C)c(C#N)c2nc3ccccc3n2c1NCCOC,?,39.8µM*,5.6%,?,1.65µM*
CCOc1ccccc1NC(=S)Nc1ccc(S(N)(=O)=O)cc1,-24.2,14.1µM*,-7.1%,-13.8%,28.0%
CCOc1ccc(S(=O)(=O)c2cn(Cc3ccccc3C)c3ccc(OC)cc3c2=O)cc1,-7.2,1.3%,·,·,·
O=C(CCCc1c[nH]c2ccccc12)N1CCCCCC1,-3.4,-1.4%,-5.0%,5.86µM*,2.5%
O=C(Nc1nc(-c2ccccc2)cs1)c1ccc2c(=O)n3c(nc2c1)CCCCC3,-89.5*,4.3%,6.1%,?,2.5%
CSCCC(NS(=O)(=O)c1ccc(Cl)cc1)C(=O)O (centres undefined),-8.8,-0.8%,11.2%,28.5%,7.5%
O=C(c1ccc(Br)o1)N1CCN(c2ccc3nnc(-c4ccccc4)n3n2)CC1,-72.3*,?,-5.4%,4.2%,?
Cc1nc(NCCO)c2nc(-c3ccccc3)n(CCCN(C)C)c2n1,·,·,0.5%,·,·
SMILES,HCMV inh,Sm TGR block,FBPA Giardia inh,Pf growth 96h,Pf growth 48h
N#CC1=C(N)SC(N)=C(C#N)C1c1ccc(C(F)(F)F)cc1,·,-23.4%,?,9.28µM*,-24.2%
COc1ccc(-c2noc(-c3ccc(N4CCN(C)CC4)c([N+](=O)[O-])c3)n2)cc1OC,-105.1*,-8.3%,·,·,·
CC(=O)/C=C1\OCc2cc(OCc3ccccc3)ccc21,62.6,·,·,·,·
C/C(=C\c1ccccc1)CN1CCN(C)CC1,11.7,-30.9%,?,0.0522µM*,-13.6%
COc1cnc(-c2ccccn2)nc1Oc1c(C)cccc1C,?,3.8%,-6.2%,0.208µM*,11.7µM*
COc1ccccc1NC(=O)Nc1ccc(F)c(F)c1,-102.4*,7.6%,-23.2%,16.4%[5.75 µM],?
N#CCCN(C(=S)NC(=O)c1cccs1)c1ccccc1F,-8.4,-1.3%,·,15.3%,?
CCc1ccccc1OCC(=O)Nc1cc(S(=O)(=O)N2CCOCC2)ccc1N1CCCCC1,-27.8,-4.5%,·,1.04µM*,2.94µM*
COc1cccc(N2C(=O)CC(N3CCC(C(N)=O)(N4CCCCC4)CC3)C2=O)c1 (centres undefined),45.0,17.8µM*,1.0%,?,17.3%
O=[N+]([O-])c1cc(/C=N/O)ccc1Sc1ccccc1,?,-0.3%,-4.7%,·,11.7%
COc1cc(C#Cc2c(-c3cncn3C)n(C)c3ccc(-c4cc(OC)c(OC)c(OC)c4)cc23)cc(OC)c1,-2.7,·,·,·,·
COc1ccc(C(C(=O)NC2CCCC2)N(C(=O)c2ccco2)c2cc3c(cc2C(C)=O)OCO3)cc1 (centres undefined),-24.3,-12.2%,3.9%,-10.1%,-25.3%
Cc1ccc(NC(=O)COCC(=O)Nc2ccc(F)cc2)cc1,-1.8,3.3%,3.3%,-9.3%,5.4%
CCOCCCN1C(=O)CN(C2CCCCCC2)C(=O)C1c1ccc(OC(C)C)c(OC)c1 (centres undefined),-22.9,-3.5%,·,·,·
O=C(c1cccc(C(F)(F)F)c1)N1CCC2(CC1)NCCc1[nH]cnc12,12.2,-8.4%,·,15.5%,7.4%
Cc1ccc(NC(=S)Nc2ccc(OC(F)F)c(Cl)c2)cc1Cl,-88.7*,20.3%,-8.5%,?,?
O=C(CCC(=O)N1CCOc2ccccc21)NCCc1ccccc1,26.7,-13.3%,1.3%,14.7µM*,32.6%
O=C(c1ccc(COCC(F)(F)F)o1)N1CCCC1,-9.2,14.7%,4.5%,?,18.9%
O=C(N1CCOCC1)N1c2ccccc2Sc2ccccc21,?,1.8%,-3.1%,?,-7.3%
Cc1ccc(NS(=O)(=O)c2ccc3c(c2)CCCN3C(=O)C2CCC2)c(C)c1,4.4,-0.6%,·,·,·
O=C(COc1ccccc1)NCC(c1ccco1)N1CCCCC1 (centres undefined),-16.5,-15.6%,·,?,?
Cc1ccc(NC(=O)c2cc(S(=O)(=O)N3CCc4ccccc43)cn2C)c(Cl)c1,-60.7*,-8.7%,·,·,·
CN(CC(=O)Nc1nc2ccc(F)cc2s1)S(=O)(=O)c1ccc(Cl)cc1,-14.3,-17.2%,-2.5%,?,·
